Screens as filed in PubChem.
CBX7 AlphaScr: CBX7 inhibition, primary AlphaScreen | O95931 | AlphaScreen His6-CBX7 / biotin-H3K27me3 peptide binding; active compounds read low | normalised signal (fraction of DMSO) (concentration not given with the values) | 1.1% of 66,000 active | AID 1224903; in the data active means normalised signal below about 0.5
Target sequence (O95931 whole entry, looked up): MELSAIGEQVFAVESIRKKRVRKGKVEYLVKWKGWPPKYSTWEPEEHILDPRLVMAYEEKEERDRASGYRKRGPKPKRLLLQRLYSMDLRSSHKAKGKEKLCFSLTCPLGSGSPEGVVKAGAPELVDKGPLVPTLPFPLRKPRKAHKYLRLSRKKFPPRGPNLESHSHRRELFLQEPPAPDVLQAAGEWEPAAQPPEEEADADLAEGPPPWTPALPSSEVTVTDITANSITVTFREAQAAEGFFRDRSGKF
The depositor's hits bear a star; ! = not active in a repeat. Shown is part of a subset that was picked to be rich in hits.

SMILES	CBX7 AlphaScr
CCc1ccc(CNc2ccc3c(c2)ncn3C)cc1	0.532
Cc1nc2ncccn2c1-c1csc(Nc2ncccn2)n1	1.05
Cc1ccc(C(NC(=O)C(C)C)c2cc(Cl)c3cccnc3c2O)cc1 (stereo not given)	0.627
CCOC(=O)N1CCC(NC(=O)c2cccc3c2C(=O)N(c2ccc(OC)cc2)C3)CC1	0.474*
CC(NS(=O)(=O)c1cccc2cccnc12)c1ccccc1 (stereo not given)	1.01
O=C1CN(C(=O)c2cccc(C(F)(F)F)c2)C(c2ccc(F)cc2)c2cc(F)ccc2N1 (stereo not given)	0.85
COc1ccc(OC)c(CNc2sc3c(c2C(=O)Nc2cc(OC)ccc2OC)CCCC3)c1	0.579
O=C(Nc1ccc(-c2noc(COc3ccccc3Cl)n2)cc1)c1cccs1	1.17
CCCn1cc(C2CC(=O)N(c3ccc(C)cc3)C2=O)c2ccccc21 (stereo not given)	1.02
Cc1ccc2nc(NS(=O)(=O)c3ccc(Cl)cc3)c(Nc3ccc4c(c3)n(C)c(=O)n4C)nc2c1	0.982
COc1ccc(-c2nnc(NC(=O)c3ccc(S(=O)(=O)N(C)Cc4ccccc4)cc3)o2)c(OC)c1	0.00137*
Cn1cc(CCC(=O)NC2CCCc3ccccc32)c2ccccc21 (stereo not given)	0.937
CCOC(=O)c1cnc2c(C)cccc2c1Nc1ccc(N(CC)CC)cc1	0.121*
COc1ccc(Nc2cc(C(=O)NCCc3ccc(Cl)cc3)c3ccccc3n2)cc1	0.931
Cc1ccc(OCCn2cnc3cc(C)c(C)cc32)cc1	0.773
Cc1cccc(NC(=O)CCn2nc(-c3ccc(Cl)cc3)c3ccccc3c2=O)c1	0.931
COc1ccc(N2CCN(c3oc(COc4ccccc4C)nc3C#N)CC2)cc1	0.525
Cc1nc2cc(-c3cccc(F)c3)nn2c(C)c1CCC(=O)NCCN1CCCC1	1.01
COc1ccc(NC2c3ccccc3C(=O)N2Cc2ccccc2)cc1Cl (stereo not given)	0.995
CC1CCCCN1S(=O)(=O)c1ccc(C(=O)Nc2nnc(C3CC3)o2)cc1 (stereo not given)	0.000883*
COc1ccc(Cl)cc1NC(=O)c1c(NCc2sccc2C)sc2c1CCCC2	0.388*
CCc1nnc(NC(=O)c2ccc(S(=O)(=O)N(C)C3CCCCC3)cc2)o1	0.0649*
COc1ccc(N2C(=O)CC(NCCc3ccc(S(N)(=O)=O)cc3)C2=O)cc1F (stereo not given)	1.2
CCOC(=O)c1cnc2c(C)cccc2c1Nc1ccc(C)c(C)c1	1.48
CCOC(=O)C1CCCN(C(=O)CN2C(=O)COc3ccc(S(=O)(=O)N4CCCC4)cc32)C1 (stereo not given)	1.02
SMILES	CBX7 AlphaScr
Cc1cccc(N2CCN(C(=O)c3cnn(-c4ccccc4)c3-n3cccc3)CC2C)c1 (stereo not given)	0.976
c1ccc(C(Cc2nc(-c3cccnc3)no2)c2ccccc2)cc1	0.928
COc1ccccc1N1CCN(Cc2cc(Cl)c3cccnc3c2O)CC1	0.000865*
COc1cc2[nH]c(=O)n(CCCC(=O)NC3CCN(Cc4ccccc4)CC3)c(=O)c2cc1OC	1
CCOc1ccc(S(=O)(=O)NCCc2c(C)[nH]c3ccc(F)cc23)cc1	0.917
CCCCN(C)S(=O)(=O)c1ccc(C(=O)Nc2nnc(-c3ccc(Cl)s3)o2)cc1	0.982
Cc1nn(Cc2ccccc2Cl)c(C)c1NC(=O)c1cc(CC(C)C)on1	1.14
CC1CCN(c2c(NCc3ccc(C(=O)NCc4ccccc4Cl)cc3)c(=O)c2=O)CC1	0.909
Cc1ccc(-c2ccc(=O)n(CC(=O)N3CCOCC3)n2)cc1	1.03
O=C(CCN1Cc2ccccc2C1)Nc1c2c(nc3c1CCC3)CCCC2	0.949
CN(C)S(=O)(=O)c1ccc(C(=O)Nc2nnc(-c3ccc(F)cc3)o2)cc1	0.044*
COc1cc(Nc2nc(-c3cc(C)ccc3C)cs2)c(OC)cc1Cl	0.691
O=C(Nc1cccc(-c2cn3ccccc3n2)c1)c1ccc(F)cc1	1.06
CCCNC(=O)Cn1cnc2sc(C(=O)Nc3cc(OC)ccc3OC)c(C)c2c1=O	1.04
Cn1c(=O)c(=O)n(C)c2cc(S(=O)(=O)N3CCCC3C(=O)Nc3nccs3)ccc21 (stereo not given)	1.18
COc1ccc(CSc2nc3ccccc3[nH]2)cc1	0.975
CCOc1ccccc1CNC(=O)CCCc1cn(C)c2ccccc12	0.381*
COc1ccc(-c2noc(C(c3ccccc3)c3ccccc3)n2)cc1	1.11
Cc1ccc(-n2nc(C)c3c(C)c(CCC(=O)Nc4ccc(C)c(F)c4)c(C)nc32)cc1	0.904
CCN(CC)c1ccc(NC2c3ccccc3C(=O)N2c2ccc(Cl)cn2)c(C)c1 (stereo not given)	0.065*
CC(C)CCOC(=O)c1ccc(-c2n[nH]c(=O)c3ccccc23)cc1	1.12
Cc1cc(N2CCC(C(=O)NCc3ccc(F)cc3)CC2)n2nc(C)c(-c3ccc(Cl)cc3)c2n1	1.05
O=C(O)CC(NCc1cccnc1)c1cccs1 (stereo not given)	1.01
Cc1ccc(Cc2cnc(NC(=O)COc3ccc(Cl)cc3)s2)cc1	1.12
Cc1c(Cl)cccc1Nc1nc(-c2cccnc2)cs1	0.879
SMILES	CBX7 AlphaScr
Cn1c(NC(=O)COc2ccc(Cl)cc2)nc2ccccc21	0.875
CC(C)CC(=O)NC(c1ccccc1)c1ccc2cccnc2c1O (stereo not given)	0.0438*
Cc1ccc(-c2nnc(Nc3ccc(Cl)cc3)c3ccccc23)cc1S(=O)(=O)NCCO	0.817
Cc1nnc(NC(=O)c2ccc(S(=O)(=O)N3CCCC(C)C3)cc2)o1 (stereo not given)	0.746
CCCN(CCC)S(=O)(=O)c1ccc(C(=O)Nc2nnc(C3CC3)o2)cc1	0.528
CC(C)Oc1ccc(CNC(=O)Nc2cccs2)cc1	1
O=c1c(-c2cc(Br)ccc2NCc2ccccc2)nc2ccccc2n1Cc1ccccc1	0.368*
N#Cc1nc(COc2ccccc2Cl)oc1N1CCCCCC1	0.701
CCCN1CCN(CCCNC(=O)Cn2nc(Cc3cccnc3)c3ccccc3c2=O)CC1	1.19
COc1ccc(NC(=O)C(c2ccc(OC)cc2)N2CCOCC2)cc1 (stereo not given)	1.05
CC(C)(C)c1cc(Sc2nnc(-c3ccc(C(N)=O)cc3)c3ccccc23)cc(C(C)(C)C)c1O	0.677
COc1cccc(NC(=O)NCCCN2CCN(c3cccc(Cl)c3)CC2)c1	1.44
CCSc1nnc(-c2ccc3[nH]c(C)c(C)c3c2)n1-c1ccccc1	0.936
COc1ccc(-c2nnc(NC(=O)c3ccc(S(=O)(=O)N4CCOCC4)cc3)o2)cc1	0.516
CCCn1cnc2cc(NCc3cccc(OC)c3OC)ccc21	0.673
CCCN(CCC)c1cc(C)nc2c(-c3ccccc3OC)c(C)nn12	0.889
Cc1ccc(N2C(=O)c3ccccc3C2Nc2ccc(Cl)cc2Cl)nc1 (stereo not given)	0.872
NS(=O)(=O)c1ccc(CCNC(=O)Cc2ccc(-n3c(=O)[nH]c4ccsc4c3=O)cc2)cc1	1.06
COc1ccccc1C(=O)N1CC(=O)Nc2ccc(F)cc2C1c1ccccc1 (stereo not given)	1.09
COCCn1c(=O)[nH]c2cc(C(=O)N3CCN(Cc4ccccc4)CC3)ccc2c1=O	1.03
CCCCCn1c(=O)[nH]c2cc(C(=O)NCc3ccc(Cl)cc3)ccc2c1=O	1.04
CC(C)(c1ccccc1)c1ccc(OCCN2CCOCC2)cc1	0.297*
COc1ccc(CNc2ccc3c(c2)nc(C)n3Cc2ccccc2)cc1OC	0.404*
CCOCCCNC(=O)CSCc1nc(-c2ccccc2F)oc1C	1.01
COc1ccc(C2NC(C(=O)O)Cc3[nH]cnc32)cc1CSc1nc2ccccc2[nH]1 (stereo not given)	0.495*
SMILES	CBX7 AlphaScr
CCOC(=O)c1cnc2c(C)cccc2c1Nc1ccc(C(=O)O)cc1	0.97
CC(C)NCC(=O)Nc1c2c(nc3c1CCC3)CCCC2	0.522
COc1ccc(OC)c(NC(=O)Cn2nc(Cc3cccnc3)c3ccccc3c2=O)c1	1.03
Cc1c(Cl)cccc1Nc1nc(-c2ccccn2)cs1	0.474*
COc1ccc(C2NCCc3c2[nH]c2ccccc32)cc1CSc1nc2ccccc2[nH]1 (stereo not given)	0.895
COc1ccc(C)cc1S(=O)(=O)NCCc1c(C)[nH]c2ccccc12	0.874
CC(C)c1ccc(C(c2ccccc2)N2CCN(C(=O)CCc3c[nH]c4ccccc34)CC2)cc1 (stereo not given)	0.586
